VCAM1 TNFa inh – reduces TNF alpha induced VCAM1 expression in HUVEC. hit rate 0.48% among 95,000. HUVEC TNFa-induced VCAM-1 immunofluorescence, high-content imaging. inhibition, % at 2 µM;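 active = inhibition above the batch mean plus 3 SD, with images confirmed as a hit by eye, cut at about 37% in these data; inconclusive = inhibition above that limit but hit not confirmed in images; inactive = inhibition not above that limit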
cytoskel mod – modifiers of cytoskeleton assembly; HUVEC TNFa F-actin phalloidin imaging, high content; inhibition, % at 2 µM; hit rate 0.18% among 91,000; AID 836;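 active = inhibition above the batch mean plus 3 SD and confirmed as a hit by visual image inspection, cut at about 30% in these data, passing the limit was not always enough; inconclusive = above the inhibition threshold but rejected on visual inspection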
IL1B NFkB pot – enhances IL-1B driven NFkB nuclear translocation; AID 819; hit rate 0.3% among 94,000; activation, % at 2 µM; HUVEC IL-1B NFkB p65 nuclear translocation imaging;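 active = activation above 40%, about the mean plus 3 SD, also judged a hit on visual image review; inconclusive = activation above 40% but not a hit on visual review; inactive = activation not above 40% and no visual hit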;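 note: percent activation is computed from the nuclear over cytoplasmic p65 intensity ratio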
IL1B NFkB inh – blocks IL-1B driven NFkB nuclear translocation in HUVEC cells | HUVEC IL-1B NFkB p65 nuclear translocation imaging | inhibition, % at 2 µM | hit rate 0.43% among 94,000 | AID 796;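 active = inhibition above about 30% together with a positive call from visual inspection of the well image, limit read from the data; inconclusive = inhibition above a set limit but visual check negative; inactive = inhibition not above a set limit, visual check negative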;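 note: nuclear over cytoplasmic p65 intensity ratio measured by imaging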
HUVEC tox IL1B – toxic to HUVEC cells under IL-1B stimulation. HUVEC cell count loss, Hoechst imaging, IL-1B stimulated. cell count reduction, % at 2 µM. hit rate 0.41% among 94,000;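 active = cell count reduction more than 3 SD above the screen-wide mean, cut at about 70% in these data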
TNFa cytotox – HUVEC cytotoxicity counter-screen, TNF alpha stimulated; hit rate 0.17% among 93,000; HUVEC TNFalpha-stimulated, Hoechst cell count, imaging; AID 848; cell count reduction, % at 2 µM;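 active = cell count reduction exceeding the screen mean by over 5 SD, scaled to untreated wells per plate, cut at about 78% in these data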;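 note: cells counted after 24 h of TNF alpha exposure following the 1 h pretreatment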
Numbers stand for hits; i = inactive; ? = inconclusive; nt = not tested or not shown. Compounds with a hit are over-represented: about 1.6% of the library has one in this group of screens.

SMILES	VCAM1 TNFa inh	cytoskel mod	IL1B NFkB pot	IL1B NFkB inh	HUVEC tox IL1B	TNFa cytotox
N#Cc1nc(-c2cccc3ccccc23)oc1N1CCCCC1	i	i	i	i	i	i
O=C(Nc1ccccc1)N1CCN(c2ncccn2)CC1	i	i	i	i	i	i
Cc1ccc(OC(C)c2nnc(N)s2)cc1Cl (stereo not drawn)	i	i	i	97.3	92.1	i
CNc1nc(SCc2ccc(C)cc2)nc2c1CCCC2	i	i	i	41.8	i	i
O=C(COC(=O)c1ccc(S(=O)(=O)Nc2ccccc2)cc1)NCc1ccco1	i	i	i	i	i	i
O=C(NC1(C(F)(F)F)NC(=O)N(c2ccc(F)c(Cl)c2)C1=O)c1ccncc1 (stereo not drawn)	i	i	i	i	87.8	nt
CCOc1cc(/C=N/NC(N)=O)ccc1OC(=O)c1ccc(C)cc1	i	i	i	i	i	i
N#CCSc1nc2c(c(=O)n1Cc1ccco1)C1(CCCC1)Cc1ccccc1-2	i	i	i	i	i	i
O=Cc1cc2ccccc2nc1SCc1ccc(Cl)cc1	66	i	i	i	i	i
COC(=O)c1cc(NC(=O)Cc2ccc(OC)cc2)cc(C(=O)OC)c1	i	i	i	i	i	i
COC(=O)CCC(=O)NC(=S)Nc1cc(Cl)ccc1Cl	i	i	i	i	i	i
CC(/C=N/Nc1nnc2c(n1)[nH]c1ccccc12)=C\c1ccco1	i	i	65	i	i	i
Clc1ccc(CSc2ncccn2)cc1	i	i	i	i	i	i
CCOC(=O)/C(=C\c1cccnc1)C(=O)c1cc(C(C)=O)c(Nc2ccccc2)s1	53.9	nt	i	i	i	i
COc1ccc(CNc2nc(NCc3ccc(OC)c(OC)c3)n(C(=O)c3cccs3)n2)cc1OC	i	i	i	i	i	i
C=CCOC(=O)C1=C(C)NC(SCC(=O)Nc2ccccc2)=C(C#N)C1c1ccco1 (stereo not drawn)	i	i	nt	nt	nt	i
Cc1[nH]nc2c1C1(CCC(c3ccccc3)CC1)C(C#N)=C(N)O2 (stereo not drawn)	i	i	i	i	86	i
O=C(NC1CCCC1)C(c1ccco1)N(Cc1ccccc1)C(=O)c1csnn1 (stereo not drawn)	i	i	i	i	i	i
CCSc1nc(C)c(CC)c(C)c1C(N)=O	i	i	i	34	i	i
COc1ccc(Cl)cc1NC(=O)C(C)Sc1n[nH]c(N)n1 (stereo not drawn)	i	i	i	i	i	i
COC(=O)C1=C(C)Nc2nnnn2C1c1cccnc1 (stereo not drawn)	i	i	i	34	i	i
CCCCOC1(c2ccccc2)NC(=S)NN=C1c1ccccc1 (stereo not drawn)	i	nt	i	i	i	i
CCOC(=O)CSc1nnc(-c2ccc(S(=O)(=O)NCc3cccs3)cc2)o1	i	i	i	i	i	i
CN(C)c1cc[n+](Cc2c(Cl)cccc2Cl)cc1	i	i	i	i	i	i
COC(=O)c1ccc2c(c1)C(C)(C)C(/C=C/c1ccc(O)cc1)=[N+]2C	i	i	i	34	i	i
SMILES	VCAM1 TNFa inh	cytoskel mod	IL1B NFkB pot	IL1B NFkB inh	HUVEC tox IL1B	TNFa cytotox
Cc1nc(Nc2ccc3c(c2)OCCO3)c2oc3ccccc3c2n1	i	i	87	i	i	i
CC1CCN(c2oc(-c3cccc4ccccc34)nc2C#N)CC1	i	i	i	99.5	94.2	nt
CC(NS(=O)(=O)c1ccccc1)C(=O)Nc1nccs1 (stereo not drawn)	i	i	43.8	i	i	i
COC(=O)c1c[nH]n2c(=O)cc(CCl)nc12	i	i	i	i	i	i
Cc1ccc(C2Nc3ccccc3C(=O)N2Cc2ccco2)cc1 (stereo not drawn)	i	i	i	i	i	i
O=C1C(c2ccc(F)cc2)N(C2CCCCC2)C(=O)CN1C1CCCC1 (stereo not drawn)	i	i	128	i	i	i
CCNc1nc(C)nc2c1oc1ccccc12	i	i	i	i	i	92
O=C(NCC1CCCO1)NC1CCCCC1 (stereo not drawn)	i	i	i	i	94.0	i
CCN(CC)C(=O)c1cnn(-c2ccccc2)c1NC(=O)c1cccs1	i	i	i	i	i	i
CN(C)c1ccc(C(=O)c2ccc(N(C)C)c3ccccc23)cc1	99	i	i	i	i	84
COc1ccccc1NC(=O)C1=C(C)NC2=C(C(=O)CCC2)C1c1ccc2c(c1)OCO2 (stereo not drawn)	i	i	i	i	i	i
CN1CCN(c2ccc([N+](=O)[O-])cc2/C=N/NC(=O)c2ccc(F)cc2)CC1	i	i	i	30	i	i

Bioassay records (PubChem)
